Consider 26 molecules from PubChem BioAssay (NCATS).

Values joined by “and” are separate entries in the source; they are usually repeats but may differ in a detail not shown here. Identical values can stand only once. Results filed as inconclusive are left out. Unmarked numbers belong to inactive results. Active and inactive are the calls of the source. Calls follow the shape of the dose curve; as a rule, active = well fitted curve in the direction sought with a large enough effect; inconclusive = small, poorly fitted or top-dose-only effect, or another doubt; inactive = no such curve, though single readings can be large; an effect the other way counts as inactive or inconclusive.

Test [1] has as its target Cytochrome P450 3A7 (Homo sapiens) (UniProt P24462). The test can be described thus: Cytochrome P450 family 3 subfamily A member 7 (CYP3A7) small molecule antagonists: luciferase biochemical qHTS assay (AID 1963596). Also: % is scaled to controls: 0 for no effect and ±100 for the full control effect; nearly all actives have a fitted effect of over 40% in size. The gist of the method:
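Luminescence from luciferin released by CYP3A7 from a proluciferin substrate, read 20 min after detection reagent. Compound and enzyme-substrate mix sat 10 min before NADPH regeneration solution; reaction ran 1 h at room temperature.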
A general note: In qHTS, concentration-response curves come from the screen itself.

Test [2] in a line: Viability qHTS for spleen associated tyrosine kinase inhibitor (SYKi) naive MV4-11 cells (AID 1963823). Also: nearly all actives have a fitted effect of over 40% in size. Also: potency is read from the fitted curve at half-maximal effect. The gist of the method: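 qHTS, SYK inhibitor-naive MV4-11; 500 cells/well; 72 hr compound exposure, 37 C; CellTiter-Glo added, 10 min RT; luminescence read.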
Test [3] in a line: Viability qHTS for spleen associated tyrosine kinase inhibitor (SYKi) drug resistant MV4-11 cells (AID 1963824). Also: nearly all actives have a fitted effect of over 35% in size. The gist of the method: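 CellTiter-Glo luminescence, read 10 min after reagent addition, reports viability after a 72 hr compound exposure. Cells are an MV4-11 line made resistant to SYK inhibition, seeded at 500 per well onto compound-containing plates.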
A short description of test [4]: Cellular viability qHTS for adrenocortical cancer (ACC) cell line SW-13 (AID 1963989).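 Also: cells grown in serum-free medium with ITS supplement; % is scaled to controls: 0 for no effect and ±100 for the full control effect; nearly all actives have a fitted effect of over 65% in size.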 As to conditions: SW-13 ACC cells viability, CellTiter-Glo, 48 h; activity (max response): stronger effect = lower value. In a few lines: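 IC50 and maximal-response values come from four-parameter logistic fits of titration data. SW-13 cells in serum-free medium received compounds (up to 46 uM final) for 48 h before CellTiter-Glo luminescence.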

The nature of test [5]: Cellular viability qHTS for adrenocortical cancer (ACC) cell line NCI-H295R (AID 1963990).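 Also: 0% = DMSO only wells and -100% = full killing with cytotoxic reference compound; nearly all actives have a fitted effect of over 60% in size.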 The gist of the method: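 Adrenocortical carcinoma cells, suspended at 300 000 cells/mL in serum-free DMEM plus ITS, rested overnight before pin transfer of compound. After two days' incubation, ATP-dependent luminescence was recorded and curve-fitted.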
A short description of test [6]: Quantitative highthroughput screen to assess conditional lethalithy of NOMO1 cells grown in RPMI1640 with untreated serum (RPMI+s) (AID 1963876). Also: nearly all actives have a fitted effect of over 35% in size. Also: potency is read from the fitted curve at half-maximal effect.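 As to Viability: 100% = DMSO wells and 0% = empty wells without cells.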 In a few lines: (§1)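 Each medium arm—HPLM with 10% dialyzed FBS, or RPMI1640 with 5 mM glucose and 10% untreated or dialyzed FBS—was screened against an 11-point, 3-fold compound titration for 48 h at 37 °C, with CellTiter-Glo luminescence as endpoint.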

The nature of test [7]: Quantitative highthroughput screen to assess conditional lethalithy of NOMO1 cells grown in RPMI1640 with dialyzed fetal bovine serum (RPMI+ds) (AID 1963877). Also: nearly all actives have a fitted effect of over 30% in size. Also: potency is read from the fitted curve at half-maximal effect.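 As to Viability: series mostly up to about 46 µM; 100% = DMSO control wells and 0% = empty wells.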 In a few lines: as §1
The nature of test [8]: Quantitative highthroughput screen to assess conditional lethalithy of P12 Ichikawa cells grown in Human Plasma-Like Medium with dialyzed fetal bovine serum (HPLM+ds) (AID 1963879). Also: nearly all actives have a fitted effect of over 35% in size. Also: potency is read from the fitted curve at half-maximal effect. As to Viability: series mostly up to about 46 µM. The conditions noted are these: Potency: viability. In a few lines:
as §1

A short description of test [9]: Quantitative highthroughput screen to assess conditional lethalithy of P12 Ichikawa cells grown in RPMI1640 with untreated serum (RPMI+s) (AID 1963881). Also: nearly all actives have a fitted effect of over 35% in size. Also: potency is read from the fitted curve at half-maximal effect.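 As to Viability: series mostly up to about 46 µM; 100% = DMSO wells and 0% = empty wells without cells.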 The conditions noted are these: Potency: viability. In a few lines:
as §1

A short description of test [10]: Quantitative highthroughput screen to assess conditional lethalithy of SEM cells grown in Human Plasma-Like Medium with dialyzed fetal bovine serum (HPLM+ds) (AID 1963882). Also: nearly all actives have a fitted effect of over 35% in size. Also: potency is read from the fitted curve at half-maximal effect. As to Viability: series mostly up to about 46 µM. In a few lines:
as §1

Test [11] is described as follows: Quantitative highthroughput screen to assess conditional lethalithy of SEM cells grown in RPMI1640 with unreated serum (RPMI+s) (AID 1963883). Also: nearly all actives have a fitted effect of over 35% in size. Also: potency is read from the fitted curve at half-maximal effect.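 As to Viability: 100% = DMSO wells and 0% = empty wells without cells.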 The gist of the method: as §1
The nature of test [12]: Quantitative highthroughput screen to assess conditional lethalithy of SEM cells grown in RPMI1640 with dialyzed fetal bovine serum (RPMI+ds) (AID 1963884). Also: nearly all actives have a fitted effect of over 35% in size. Also: potency is read from the fitted curve at half-maximal effect.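 As to Viability: series mostly up to about 46 µM; 100% = DMSO control wells and 0% = empty wells without cells.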 The gist of the method:
as §1

The nature of test [13]: Quantitative highthroughput screen to assess conditional lethalithy of NOMO1 cells grown in Human Plasma-Like Medium with dialyzed fetal bovine serum (HPLM+ds) (AID 1963878). Also: nearly all actives have a fitted effect of over 35% in size. Also: potency is read from the fitted curve at half-maximal effect.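 As to Viability: 100% = DMSO wells and 0% = empty wells on each plate.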 In a few lines:
as §1

The nature of test [14]: Quantitative highthroughput screen to assess conditional lethalithy of P12 Ichikawa cells grown in RPMI1640 with dialyzed fetal bovine serum (RPMI+ds) (AID 1963880). The conditions noted are these: Potency: P12-Ichikawa viability. The gist of the method:
as §1

Cytochrome P450 3A7 (Homo sapiens), sequence (P24462 whole entry, looked up): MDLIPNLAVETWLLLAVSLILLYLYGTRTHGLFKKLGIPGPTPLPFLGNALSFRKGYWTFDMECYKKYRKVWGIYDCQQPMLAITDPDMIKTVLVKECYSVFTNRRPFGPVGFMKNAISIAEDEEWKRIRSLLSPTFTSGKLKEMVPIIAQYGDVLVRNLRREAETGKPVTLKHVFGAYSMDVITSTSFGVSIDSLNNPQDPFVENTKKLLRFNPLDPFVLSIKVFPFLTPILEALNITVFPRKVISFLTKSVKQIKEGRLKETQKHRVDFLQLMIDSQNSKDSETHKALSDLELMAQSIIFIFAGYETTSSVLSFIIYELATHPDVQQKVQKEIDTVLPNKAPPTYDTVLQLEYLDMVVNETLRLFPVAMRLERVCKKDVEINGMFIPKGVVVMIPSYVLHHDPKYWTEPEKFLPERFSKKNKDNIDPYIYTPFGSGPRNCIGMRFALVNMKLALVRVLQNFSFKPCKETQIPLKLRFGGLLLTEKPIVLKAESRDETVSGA

Turning to `N[C@@H](CSSC[C@H](N)C(=O)O)C(=O)O`, in test [1], the activity change, negative = inhibition was 0.172% [at 0.91 µM]. For the same molecule, the viability (% of control) in [2] is 68.4% [at 0.588 µM]. The viability, % of control in [3] is 76.8% [at 0.588 µM]. In [4], the activity (max response) was 5.04%. In addition, in test [5], the activity change, negative = viability loss is -0.603% [at 0.587 µM].
Consider `COc1ccc(OC)c(C(O)CNC(=O)CN)c1` (stereo unspecified), for which the Potency result in test [1], in [2], in test [3] and in [5] was “inactive” in each case. Moreover, the activity (max response) in [4] is 12.3%.
Take `O=C(O)c1ccccc1-c1ccc(C(F)(F)F)cc1`: the Potency result in test [1], in test [2], in test [3] and in [5] was “inactive” throughout. For the same molecule, the activity (max response) in [4] was 8.51%.
For the molecule `COc1ccc(C(=O)N2CCN(CC(=O)N3CCOCC3)CC2)cc1`, the Potency result in test [1], in test [2], in [3] and in [5] was “inactive” in each case. Also, the activity (max response) in test [4] was 8.16%.
As for `O=C1NCC2(CCN(CCc3ccccc3)CC2)O1`, the Potency entry in test [1], in test [2], in test [3] and in test [5] was “inactive” throughout. The activity (max response) in [4] is 4.78%.
Take `NC(=O)c1ncn([C@@H]2O[C@H](CO)[C@@H](O)[C@H]2O)c1N`: the Potency result in test [1], in test [2], in test [3] and in [5] was “inactive” throughout. Moreover, the activity (max response) in [4] was 3.4% and 2.54%.
For the molecule `CN(C)CC/C=C1/c2ccccc2COc2ccc(CC(=O)O)cc21`, the Potency entry in test [1], in [2], in test [3] and in test [5] was “inactive” throughout. Besides, the activity (max response) in test [4] was 1.77% and 7.73%.
For `COC(=O)c1cccnc1`, the Potency entry in test [1], in [2], in [3] and in [5] was “inactive” throughout. Also, the activity (max response) in [4] is 5.78%.
Regarding `CCN(CC)C(=O)c1cccc(C)c1`, the Potency entry in [1], in test [2], in test [3] and in [5] was “inactive” throughout. For the same molecule, in [4], the activity (max response) is 6.94%.
As to `CC(=O)N[C@@H](CS)C(=O)O`, the Potency entry in test [1], in test [2], in test [3] and in [5] was “inactive” in each case. For the same molecule, the activity (max response) in test [4] was 15.1%.
Consider `OC[C@H]1O[C@H](O[C@]2(CCl)O[C@H](CCl)[C@@H](O)[C@@H]2O)[C@H](O)[C@@H](O)[C@H]1Cl`, for which the Potency entry in test [1], in [2], in test [3] and in test [5] was “inactive” throughout. The activity (max response) in [4] is -4.41%.
Consider `CCC(C(=O)NC(=O)NC(C)=O)c1ccccc1` (stereo unspecified), for which the Potency entry in [1], in test [2], in test [3] and in [5] was “inactive” throughout. For the same molecule, the activity (max response) in test [4] was -1.46%.
For the molecule `CCOC(=O)c1cccnc1`, the Potency entry in test [1], in test [2], in test [3] and in test [5] was “inactive” each time. In addition, in test [4], the activity (max response) was 14.3%.
For the molecule `CCc1cccc2c(CCO)c[nH]c12`, the Potency entry in test [1], in test [2], in test [3] and in [5] was “inactive” in each case. Also, in test [4], the activity (max response) was 12.9%.
For the molecule `O=C(NCN1CCOCC1)c1cnccn1`, the Potency result in test [1], in [2], in test [3] and in test [5] was “inactive” throughout. Moreover, the activity (max response) in [4] is -5.4%.
Take `CC(C)Nc1cc(C(F)(F)F)cc2nc(NC(=O)c3cccnc3)nn12`: the Potency result in test [1] was “inactive”. Moreover, the Potency was 184 nM (active) in [2]; 1.05 µM (active) in [6]; 0.743 µM (active) in test [7]; 0.935 µM (active) in [8]; 2.35 µM (active) in test [9]; 1.32 µM (active) in test [10]. Besides, the Potency in test [11] and in test [12] was 1.18 µM (active) in each case. For the same molecule, the activity (max response) in test [4] was -12.5%.
On to `NCCOc1cc(C(=O)Nc2cc(OCCN)c3ccccc3n2)nc(C(=O)Nc2cc(OCCN)c3ccccc3n2)c1`, for which the Potency result in test [1] and in test [13] was “inactive” each time. For the same molecule, in [2], the Potency was 1.3 µM (active) and 1.66 µM (active).
`CC(N)C12CC3CC(CC(C3)C1)C2` (stereo unspecified): the Potency result in test [1], in test [2], in [10], in test [11] and in test [5] was “inactive” throughout. Also, the Potency in test [13] was 10.5 µM (active); in test [8], 26.4 µM (active). The activity (max response) in test [4] is -5.6% and -7.27%.
Turning to `CNC1CCCN(c2c(F)cc3c(=O)c(C(=O)O)cn(C4CC4)c3c2OC)C1` (stereo unspecified), the Potency entry in test [1], in test [2], in [6], in test [7], in test [13] and in [8] was “inactive” throughout. Moreover, the Potency result in test [14], in [9], in [11], in [12] and in test [5] was “inactive” in each case. For the same molecule, in test [4], the activity (max response) was 2.01% and 5.57%.
Turning to `CCOc1cc(OCC)c(C(=O)CCC(=O)O)cc1OCC`, the Potency entry in test [1] and in test [2] was “inactive” throughout. Also, the activity (max response) in test [4] was 6%.
For the molecule `NS(=O)(=O)c1cc2c(cc1Cl)NC(C(Cl)Cl)NS2(=O)=O` (stereo unspecified), the Potency result in test [1], in test [2], in test [6], in [7], in test [13] and in test [8] was “inactive” each time. Further, the Potency entry in test [14], in test [9], in test [10], in test [11], in test [12] and in test [5] was “inactive” in each case. In test [4], the activity (max response) is 15.1% and 11.4%.
In the case of `O=C(O)CCCCC(=O)O`, the Potency entry in test [1], in test [2], in test [3] and in [5] was “inactive” throughout.
In the case of `CC(C)CCCC(C)N` (stereo unspecified), the Potency result in test [1], in [2], in test [3] and in test [5] was “inactive” each time.
As to `COc1cc(C)nc(-n2nc(C)cc2OC)n1`, the Potency result in test [1] and in test [2] was “inactive” throughout. Besides, the activity (max response) in [4] is 11%.
As to `C1Cc2[nH]nc(-c3nn[nH]n3)c2C1`, the Potency result in test [1], in test [2], in test [6], in test [7], in [13] and in test [8] was “inactive” each time. The Potency entry in test [14], in [10], in [11], in test [12] and in test [5] was “inactive” in each case. Further, the activity (max response) in test [4] is 1.5%.
For `O=C1C(=O)c2ccccc2C(O)=C1C1CCC(c2ccc(Cl)cc2)CC1` (stereo unspecified), the Potency entry in test [1], in test [2], in [3] and in test [5] was “inactive” throughout.
